Bioassay records from PubChem.
TIM10 inh: TIM10 yeast growth inhibition | S. cerevisiae TIM10 strain growth, BacTiter-Glo luminescence, 24 h | inhibition, % at 10 µM | 330,000 tested, 1.4% active | AID 463195;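 active = inhibition of 40% or more at the single tested concentration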;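 note: wild-type TIM10 isogenic control strain grown at permissive 25 °C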
tim23-1 inh: tim23-1 yeast growth inhibition; S. cerevisiae tim23-1 growth, BacTiter-Glo luminescence, 24 h; inhibition, % at 20 µM; 330,000 tested, 1.3% active;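 active = growth inhibition of the mutant yeast at or above 50%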;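 note: temperature-sensitive mutant grown at 25 °C; plate controls were DMSO-treated mutant yeast for no effect and medium wells lacking yeast for full effect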
NALP1 inh: inhibitors of NALP1 inflammasome in yeast | S. cerevisiae NALP1/ASC/caspase-1 growth, X-gal OD620, 72 h | inhibition, % at 10 µM | 280,000 tested, 0.61% active | AID 2071; in the data active = inhibition mostly above about 24%, no sharp cut-off; inactive = mostly below about 32%
V-ATPase pHluor: regulators of yeast V-ATPase proton transport | S. cerevisiae, pHLuorin cytosolic pH fluorescence | response, % at 10 µM | 350,000 tested, 0.37% active | AID 504577; in the data active = response mostly above about 7.3%, no sharp cut-off; inactive = mostly below about 5.4%; note: actives read high
tim10-1 inh: tim10-1 yeast growth inhibition; 330,000 tested, 2.2% active; S. cerevisiae tim10-1 ts strain growth, BacTiter-Glo, 24 h; inhibition, % at 20 µM;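 active = inhibition of at least 40%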;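 note: mutant grown at 25 °C; 0% = DMSO wells with yeast and 100% = wells holding no yeast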
NLRP3 yeast inh: NALP3 inhibition in yeast | inhibition, % at 10 µM | Yeast reconstituted NLRP3/ASC/caspase-1, beta-gal luminescence, 24 h | 330,000 tested, 0.39% active | AID 2825;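 active = inhibition of 50% or more; inactive = inhibition below 50%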;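 note: plate controls were induced DMSO wells for no effect and uninduced yeast grown without galactose for full effect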
tim23-1 conf: confirmation of tim23-1 mutant yeast growth inhibitors | shares compounds with tim23-1 inh | S. cerevisiae tim23-1 growth, BacTiter-Glo luminescence, 24 h | inhibition, % at 20 µM | 4,400 tested, 83% active;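 active = inhibition above about 39% in either of two replicate wells at 20 µM, limit read from the data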;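 note: temperature-sensitive tim23-1 mutant grown at 25 °C; 0% = DMSO wells with yeast and 100% = medium wells without yeast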
* = called active by the depositor; nt = no result shown. Compounds with a hit are over-represented: about 4.2% of the library has one in this group of screens.

SMILES	TIM10 inh	tim23-1 inh	NALP1 inh	V-ATPase pHluor	tim10-1 inh	NLRP3 yeast inh	tim23-1 conf
COc1cccc(CNc2ccc([N+](=O)[O-])cc2Cl)c1O	13	58*	7	6	36	36	65*
O=C(CCc1ccccc1)NC(=S)Nc1ccccc1Br	29	50*	16	-3	-9	23	32
O=C(c1ccccc1)N1N=C(c2cccs2)CC1c1ccccc1O (configuration not stated)	14	57*	-3	3	12	15	43*
CCOc1cccc(C(=O)NC(=S)NCc2cccnc2)c1	5	25	16	6	13	11	nt
CC(C)(C)c1ccc(C(=O)NCCN2CCCC2)cc1	-4	10	-2	1	-15	11	nt
CCOc1ccc(C(=O)N2CCSC2=S)cc1	19	51*	22	-4	34	6	41*
S=C(NCCc1cccc(Cl)c1)NCc1ccccc1	30	56*	-8	1	36	14	34
COc1cc2c(cc1OC)CN(Cc1ccccc1)CC2	-6	-16	24	-4	-13	11	nt
CCn1nc(C)cc1-c1nnc(SCC(=O)Nc2ccccc2)n1CCCOC	-2	-13	nt	-1	3	-7	nt
CCC1S/C(=N/S(=O)(=O)c2ccc(N)cc2)NC1=O (configuration not stated)	nt	nt	nt	2	nt	nt	nt
Cc1ccc(C)c(NC(=S)NNC(=O)c2csc(C)c2C)c1	26	26	-3	-4	25	1	nt
O=C(Nc1cccc(Br)c1)C1CCCC1	33	64*	nt	-2	8	41	62*
O=C(CN1C(=O)C(=O)N(CCC2=CCCCC2)C1=O)c1c[nH]c2ccccc12	40	60*	nt	-2	13	6	39*
CC(C)c1ccc(/C=C/C(=O)NC(=S)NN2CCOCC2)cc1	27	54*	11	1	29	10	36
O=C(Nc1ncc(Cc2cccc(Cl)c2)s1)C1=NCCN1	-8	-97	15	4	-1	19	nt
O=c1oc(-c2ccccc2)nc2c1C1(CCCCC1)Cc1ccccc1-2	-10	11	-3	-16	7	3	nt
COc1ccc(CC(=O)Nc2sc3c(c2C#N)CC(C)(C)NC3(C)C)cc1OC	2	-16	1	-1	-14	8	nt
Cc1nc(-c2ccccc2)sc1C(N)=O	6	96*	18	-3	17	18	7
O=C(CN1C(=O)c2ccccc2C1=O)Nc1ccccc1N1CCOCC1	-3	7	5	-1	-5	-5	nt
Cc1occc1C(=O)N/N=C/C(Br)=C/c1ccccc1	17	55*	1	-1	24	3	75*
Cc1cccc(NC(=O)CN(CC2CCCO2)C(=O)c2cc3ccccc3o2)c1C (configuration not stated)	6	29	nt	1	15	22	nt
CCCc1cc(=O)oc2cc(OCc3nn[nH]n3)ccc12	8	2	-2	-1	2	0	nt
Cc1ccc(S(=O)(=O)N2C/C=C\CN(S(=O)(=O)c3ccccc3Br)CC2)cc1	9	49	nt	0	25	nt	nt
CCOC(=O)C(=CNNc1ccccc1)C(=O)OCC	20	52*	-6	1	40	19	79*
CN(C)S(=O)(=O)n1cnc(-c2ccccc2)c1-c1ccccc1	5	-4	7	5	25	4	nt
SMILES	TIM10 inh	tim23-1 inh	NALP1 inh	V-ATPase pHluor	tim10-1 inh	NLRP3 yeast inh	tim23-1 conf
COc1cc(OC)cc(-c2cc3ccc(OC)cc3cn2)c1	13	51*	nt	1	26	27	55*
CCOC(=O)c1c(-c2ccccc2)oc2ccc(O)cc12	19	59*	12	0	13	18	56*
Cc1nc2ccc(C(=O)N/N=C/c3ccccc3O)cc2[nH]1	1	2	-5	1	31	16	nt
COc1ccc(OCC(=O)Nc2ccc(S(=O)(=O)N3CCCC3)cc2)cc1	37	31	-14	-4	26	13	nt
O=C(Oc1ccc2ccc(O)cc2c1)c1ccccc1Cl	37	63*	14	-1	19	36	52*
COc1ccc(S(=O)(=O)N2CCCCCC2)cc1	25	26	-11	2	33	-11	nt
CCn1c(N2CCN(S(=O)(=O)c3ccc(OC)cc3)CC2)nc2ccccc21	-12	59*	1	3	-12	11	44*
Cc1ccc(CN2CCN(Cc3ccc4cccc(F)c4n3)CC2CCO)cc1 (configuration not stated)	-13	-2	-31	2	-9	21	nt
COc1ccc(Oc2coc3cc(OC(=O)c4cccs4)ccc3c2=O)cc1	16	-4	22	1	15	-11	nt
CC(=O)C1=C(O)C(=O)N(CCc2c[nH]c3ccccc23)C1c1ccccc1 (configuration not stated)	-10	-3	-2	3	0	13	nt
CCn1nnc(NC(=O)c2ccc([N+](=O)[O-])o2)n1	24	29	8	-1	27	13	nt
Cc1c(Nc2nc(C(F)(F)F)nc3ccccc23)c(=O)n(-c2ccccc2)n1C	-7	24	0	-5	-4	18	nt
CCC(=O)CN(Cc1cc(OC)ccc1OC)S(=O)(=O)c1ccccc1Br	2	58*	nt	1	28	nt	26
O=S(=O)(c1ccc2c(c1)oc1ccccc12)N1CCOCC1	14	15	11	3	7	20	nt
CC(C)Oc1cccc(C(=O)NC(=S)Nc2ccccc2)c1	26	51*	27	-3	17	4	36
N#Cc1cccc2c1-c1ccccc1/C2=N/NC(N)=O	-7	18	6	-1	-3	7	nt
CCC(=O)Nc1ccc(/C=C(\C(C)=O)C(=O)c2ccccc2)cc1	35	35	-4	2	38	-10	nt
Oc1ccc2ccccc2c1/C=N/Nc1nnc(-c2ncc[nH]2)c2ccccc12	33	69*	2	3	27	24	65*
Cc1nn(-c2ccc(Cl)c(Cl)c2)c(=O)c2ccccc12	9	5	17	3	14	0	nt
Cc1ccc(C(=O)NC2=NCCS2)cc1Cl	15	55*	-5	-2	-21	22	47*
COC(=O)c1cccc(NC(=O)c2ccc(OC)c(Cl)c2)c1	15	57*	0	0	11	26	48*
